# Screening results from PubChem BioAssay.
# CYP2C9 inh: inhibitors of human CYP2C9. P11712. CYP2C9 Supersomes, luciferin-H conversion, luminescence. inhibition, % at 5 µM. hit rate 20% among 96,000;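 active = blocking of liver enzyme CYP2C9 beyond about 50% at 5 µM, limit read from the data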
# Cav3 T inh: human Cav3.2 channel inhibition, primary screen; Cav3.2-expressing cells, Fluo-4 calcium fluorescence FDSS; stronger effect = lower value; hit rate 4% among 100,000; O95180; B-score at 10 µM;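 active = single-dose well whose peak fluorescence ratio is a statistical outlier from its plate by either plate-standardised score or position-corrected B-score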
# CYP2C19 act: cytochrome P450 2C19 (human) activation; 96,000 tested, under 10 active; activation factor at 5 µM; recombinant CYP2C19, luciferin-H EGE luminescence; stronger effect = higher value; 0 = fully inhibited enzyme, 1 = untreated enzyme; P33261;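 active = activation factor of at least 2 at 5 µM in the primary screen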
# CYP2C9 activ: CYP2C9 (human) activation; P11712; recombinant CYP2C9, luciferin-H conversion, luminescence; stronger effect = higher value; factor 1 = untreated enzyme, 0 = blocked; activation factor at 5 µM; hit rate 1.4% among 96,000; AID 1024;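 active = activation factor of 2 or more for CYP2C9 at a 5 µM dose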
# CYP2C19 inh: human CYP2C19 inhibition | AID 778 | CYP2C19 Supersomes, luciferin-H EGE luminescence, 30 min | P33261 | inhibition, % at 5 µM | hit rate 21% among 96,000;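 active = CYP2C19 inhibition above a set limit at 5 µM in the primary screen, cut at about 50% in these data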
# Numbers stand for hits; . = inactive; / = no result shown. Sampled rows, rich in hits. Any-hit rate of the full collection: about 27%.
SMILES,CYP2C9 inh,Cav3 T inh,CYP2C19 act,CYP2C9 activ,CYP2C19 inh
COc1cc(C2c3c(-c4ccccc4)n[nH]c3C(=O)N2c2ccccc2)ccc1O (stereo not given),92,.,.,.,77
CC1(C)CC2CC(C)(CN2C(=O)c2cccs2)C1 (stereo not given),.,.,.,.,73.9
COc1ccc(C=O)cc1COc1c(F)c(F)cc(F)c1F,.,.,.,.,60.0
COCCN1C(=O)N[C@@H](c2ccccc2)[C@@H](C(=O)OC)[C@H]1C,/,.,/,/,/
CC[C@H](C)/C=C/C1=CC2=C(Cl)C(=O)[C@@]3(C)OC(=O)C(C(=O)[C@H](C)[C@@H](C)O)=C3C2=CO1,/,.,/,/,/
COCC(=O)N(Cc1ccc(OC)cc1)Cc1nc2ccccc2c(=O)[nH]1,.,.,.,.,.
S=C(Nc1cccc2ccccc12)NN1CCOCC1,81,.,.,.,75
Cc1cc(NC(=O)c2ccccc2Cl)no1,.,.,.,.,.
N#Cc1cc(S(=O)(=O)c2ccccc2)c(N)[nH]c1=O,.,.,.,.,.
CC1(C)S[C@@H]2C(C(=O)OCc3ccccc3)NC(=O)N2C1C(=O)OCc1ccccc1 (stereo not given in full),/,.,/,/,/
O=C(NCc1ccc2c(c1)OCO2)c1ccc(Cl)c(S(=O)(=O)N2CCOCC2)c1,68,.,.,.,.
O=C(Nc1ccc(/C=C/c2nc3ccccc3o2)cc1)c1cccc(C(F)(F)F)c1,.,.,.,.,.
COc1ccc(S(=O)(=O)N2CCc3ccccc32)cc1C(=O)OCc1nnc(-c2ccccc2)o1,99,.,.,.,88
CCOC(=O)C(/C=C(\C#N)C(=O)OCC)=C(/N)N1CCN(c2ccc(Cl)cc2)CC1,.,.,.,.,.
COc1ccc(OC)c2[nH]c(=O)c(CCNC(=O)c3ccc(S(=O)(=O)N(C)C)cc3)cc12,.,/,.,.,.
CSc1nc2ncc3c(n2n1)CC1c2ccccc2CCN1C3=O (stereo not given),54.6,.,.,.,71.7
O=C(NC(=O)N1CCN(c2cccc(Cl)c2)CC1)c1ccccc1,.,.,.,.,.
COc1ccc(NC(=O)C2CC(=O)N(C)C(=Nc3ccc4c(c3)OCO4)S2)cc1 (stereo not given),/,.,/,/,/
CCC(C)NS(=O)(=O)c1ccc(OCC(=O)NCc2ccco2)cc1 (stereo not given),.,.,.,.,.
Cc1cccn2c(=O)c(/C=N/O)c(N3CCCCC3)nc12,.,.,.,.,.
CC(C)N1CCC2(CC1)N=C(c1ccc3c(c1)OCO3)CC(c1cc(Cl)ccc1O)N2 (stereo not given),.,.,.,.,.
Fc1ccccc1N1CCN(CCCNc2ccc3nncn3n2)CC1,.,.,.,.,.
CCNS(=O)(=O)c1ccc(NC(=O)c2ccccc2)cc1,.,.,.,.,.
COc1cc2cc(CN(Cc3nnnn3Cc3ccccc3)CC3CCCO3)c(=O)[nH]c2cc1OC (stereo not given),68.1,.,.,.,98.0
CCOC(=O)c1c2n(c3c(NCc4ccccc4)ncnc13)CCCC2,77.3,.,.,.,.
SMILES,CYP2C9 inh,Cav3 T inh,CYP2C19 act,CYP2C9 activ,CYP2C19 inh
CCn1c2ccccc2c2cc(/C=N/NC(=O)c3cccc(C)c3)ccc21,.,-4.19,.,.,.
C=CCc1ccc(OCc2ccc(C(=O)OC)o2)c(OC)c1,68.3,.,.,.,.
O=C(Nc1ccc(S(=O)(=O)N2CCCc3ccccc32)cc1)C1CCCO1 (stereo not given),65,.,.,.,60
CC(=O)c1ccc(NC(=O)CCNS(=O)(=O)c2cccc3nonc23)cc1,.,.,.,.,.
O=C(c1noc2c1CCc1ccccc1-2)N1CCCc2ccccc21,.,.,.,.,52
CC1=NOC(=O)/C1=C/c1ccc(-c2ccc(Cl)cc2)o1,68,.,.,.,76
Cc1cc(C)cc(N(CC(=O)NCc2ccco2)C(=O)c2snc(C(N)=O)c2N)c1,/,.,/,/,/
Cc1ccc(/C=c2\sc3n(c2=O)CN(c2ccc(Br)cc2)CN=3)o1,62,.,.,.,.
CC1CCCN(S(=O)(=O)c2ccc(C(=O)Nc3nnc(-c4ccccc4Cl)o3)cc2)C1 (stereo not given),.,-7.32,.,.,.
O=C(NCC(c1ccc(F)cc1)N1CCOCC1)c1ccc(Br)o1 (stereo not given),.,/,.,.,61
CCOC(=O)c1cnc(SC)nc1Oc1cccc(NS(=O)(=O)c2ccc(C)cc2)c1,80.9,.,.,.,.
CC(=O)N1CCN(c2nc(C)nc3sc4c(c23)CCC(C)C4)CC1 (stereo not given),86,.,.,.,83
Cc1ccc(S(=O)(=O)CCC(=O)Nc2ccc3c(c2)OCO3)cc1,94,.,.,.,.
O=C(Nc1cnn(Cc2ccc(Cl)c(Cl)c2)c1)C12CC3CC(CC(C3)C1)C2,/,.,/,/,/
COc1ccc(CN(C(=O)CSc2nnc(-c3ccccc3F)o2)c2ccc(F)cc2)cc1,76.4,-4.8,.,.,61.7
Cn1c(=O)[nH]c(=O)c2c1nc(CN1CCN(Cc3ccccc3)CC1)n2CC(N)=O,.,.,.,.,.
Cn1nnnc1SCC(=O)c1ccc(Br)s1,.,.,.,.,64.6
Cc1ccc(S(=O)(=O)/N=C2/NC(=O)/C(=C/c3cccnc3)S2)cc1,98.4,.,.,.,67.9
COc1cccc(OC)c1-c1nn2c(-c3ccccc3Cl)nnc2s1,.,.,.,.,82.0
CCc1nnc(NC(=O)Cn2nnc(-c3ccccc3F)n2)s1,65.7,.,.,.,.
CN1CCN(C(=O)c2ccc(Cl)c(S(=O)(=O)N3CCCCC3)c2)CC1,.,.,.,.,.
O=C(Nc1cc(C(F)(F)F)ccc1N1CCOCC1)c1ccc(Cl)nc1,.,.,.,.,76
O=C(Nc1cccc(NC(=O)c2ccc(-c3cccc(Br)c3)o2)c1)c1ccco1,60,.,.,.,54
CCOC(=O)C1=C(C)NC2=C(C(=O)CCC2)C1c1cn(Cc2ccc(Cl)cc2Cl)nc1-c1ccccc1 (stereo not given),83,/,.,.,51
CC(=O)N=c1sc(C(C)(C)C)c(C)n1C,.,.,.,.,.
SMILES,CYP2C9 inh,Cav3 T inh,CYP2C19 act,CYP2C9 activ,CYP2C19 inh
Cc1csc(=O)n1CC(=O)OCc1cccc2ccccc12,/,.,/,/,/
COc1ccc(S(=O)(=O)Nc2ccc(S(=O)(=O)N3CCCCC3)cc2)cc1,80.9,-6.6,.,.,.
COc1ccc(-c2nc(-c3ccc(Br)o3)no2)cc1OC,.,.,.,.,.
Cc1cc(C(F)F)n2ncc(C(=O)NCCc3ccc(Cl)cc3)c2n1,.,.,.,.,85
Cc1nn2c(-c3cccc(NC(=O)CN4CCOCC4)c3)nnc2c2ccccc12,/,.,/,/,/
O=C1C(Cl)=C(N2CCOCC2)C(=O)N1c1ccccc1Cl,.,.,.,.,93.6
Clc1ccc(OCCN2CCN(c3ncnc4sccc34)CC2)cc1,56,.,.,.,84
Cc1nc(CS(=O)(=O)c2ccccc2)cc(Sc2ccc(Cl)cc2Cl)n1,50,-5.7,.,.,.
Cc1ccc(-c2noc(CNc3ccccc3)n2)cc1,/,.,/,/,/
COc1ccc(CN2CCn3ncc(C(=O)Nc4cc(C)cc(C)c4)c3C2=O)cc1,.,.,.,.,.
CCC(Oc1ccccc1)C(=O)Nc1ccc(S(=O)(=O)N2CCOCC2)cc1 (stereo not given),/,.,/,/,/
CCn1nc(C(=O)N2CCc3ccccc3C2)c2ccccc2c1=O,69,.,.,.,66
COc1ccc(-c2nc(CSCC(=O)NCc3ccc4c(c3)OCO4)c(C)o2)cc1,89,.,.,.,95
CC1CCN(C(=O)CCc2nc3cc(S(=O)(=O)N(C)C)ccc3n2C)CC1,.,.,.,.,.
